This is an account of results in ChEMBL document CHEMBL4513216, “Probing the Open Global Health Chemical Diversity Library for Multistage-Active Starting Points for Next-Generation Antimalarials” (ACS Infect Dis, 2020).

Screen size: about 69,000 compounds; about 8,600 (12%) showed an effect of 50% or more. Many of the other results were omitted from the sample, so strong results are more common in it than they were.

This test has as its system Plasmodium berghei. Briefly: Screen against P. berghei liver stage (PbLuc), transformed with Luciferase, at 10uM. In kind it is functional, HepG2. Particulars: tested at 10 uM.
Turning to `COc1cccc(S(=O)(=O)CCN2CCCC2c2ccc[nH]2)c1` (centres undefined), the INHIBITION stood at 32.3%. With `Cc1cc2[nH]c(=O)c(=O)[nH]c2cc1S(=O)(=O)NC1CCC(C)CC1` (centres undefined) the figure was 23%; with `COCC(=O)N1CCO[C@]2(CCC[C@H]2COC)C1`, 62.9%. Then `c1cncc(C2COC3(CCN(CC4CC4)CC3)C2)c1` (centres undefined), with -18.2%; and `CC(=O)c1cc(CN2CCCC23CCN(c2ccccn2)CC3)cs1`, with 12.7%. With `Cn1c(=NC(=O)CSCC(=O)Nc2nccs2)sc2ccccc21` the figure was 32.8%.

Turning to `O=C(NCc1ccc(Cl)cc1)C1=NOC2(CCNC2)C1` (centres undefined), the INHIBITION was 1.71%. Then `NC(=O)C1(c2cnccn2)CCCN1C(=O)Cc1ccsc1` (centres undefined), with 12.84%; and `Cc1cc(-c2nn(C)c(Cl)c2CN2CCN(C)C(C(=O)O)C2)no1` (centres undefined), with 59.4%; and `COCCN1CCC(NC(=O)Nc2cccc(F)c2)C1` (centres undefined), with 28.9%. Take `CNC(=O)[C@@]12CCO[C@@H]1CCN(S(=O)(=O)c1ccccc1F)C2`: the INHIBITION is recorded as 52%. On to `CC(=O)N1CCN(C(=O)c2cnc(OC(C)C)c(Cl)c2)CC1`, for which the INHIBITION is -2.32%.

Regarding `[O-][S+](Cc1c(F)cccc1Cl)Cc1nnnn1C1CC1` (centres undefined), the INHIBITION is reported as 19.8%.

For the molecule `CC(C)c1nnc2n1CCN(CC(=O)N1CCc3ccccc3C1)C2`, the INHIBITION came out at 46.5%. Then `O=C(c1cc2c(s1)CCC2)N1CCC(c2ccncc2)CC1`, with 32.3%. On to `Cc1ccc(C(NC(=O)C2CC2)c2cccc(S(C)(=O)=O)c2)cc1` (centres undefined), for which the INHIBITION is 52.5%. Then `COc1cnc(C2(O)CCN(C(=O)c3ccccn3)CC2)c(OC)n1`, with 57.5%; and `CCc1nnc(CN(C)c2nc(C3CCCC3)nc3c2cnn3C)o1`, with 1.81%. For the molecule `Cc1ccc(N2CCc3ncnc(N(C)C)c3CC2)nn1`, the INHIBITION was 8.6%. Then `CCOC(=O)N1CCC(OC)c2ccccc2N(C)C(=O)C1` (centres undefined), with 46.4%; and `O=c1ccc2c([nH]1)CCN(S(=O)(=O)c1ccc3c(c1)OCCO3)C2`, with 26%. Then `COC(=O)c1cc(OCC2CCC2)cc(C(=O)N[C@@H]2CNCC[C@H]2O)c1`, with 11.9%; and `CNC(=O)c1n[nH]c2c1C(c1cccc3c1OC(C)(C)C3)CC(=O)N2` (centres undefined), with 50.1%; and `Cn1ncc2c1C(COCC1CC1)CN(Cc1cccnc1)C2` (centres undefined), with 43.9%. With `CC(C)N1CC2(CCCN(Cc3noc(C4CCCC4)n3)C2)CCC1=O` (centres undefined) the figure was 50.5%.

As to `Cc1cnccc1-c1cnn(CCNC(=O)c2cccnc2)c1C1CC1`, the INHIBITION was found to be 16.5%. As for `CCN(C(=O)c1ccc2nnc(C3CCN(CCOC)C3)n2c1)C(C)C` (centres undefined), the INHIBITION was 34%. With `Cc1noc(C2CCCN(Cn3cc(Br)cn3)C2)n1` (centres undefined) the figure was -12.2%. With `CN(Cc1cccnc1)C1CC2(CCN(c3ccccn3)CC2)C1` the figure was 47.8%; with `COC(=O)c1sccc1S(=O)(=O)N1CCC(Oc2ncccc2Cl)CC1`, 38.5%. Then `O=C(CCc1ccc(F)c(F)c1)N1CCCCC1Cn1cccn1` (centres undefined), with 21.5%; and `O=C(c1cc(C2CC2)n[nH]1)N1C[C@H]2CC[C@](O)(c3ccccc3F)[C@H]2C1`, with -16.56%.

Regarding `Cc1cnn(C2CN(CC(O)c3ccccc3)C2)c1` (centres undefined), the INHIBITION was determined as 29%. Then `COCc1cccc(CNCc2c(C)nn(C)c2N2CCOCC2)c1`, with 27.4%; and `CN(Cc1nc(C2CC2)no1)C1CCCN(c2cccnn2)C1` (centres undefined), with 53.5%. With `COc1ccc(CN(C)[C@@H]2CN(C(=O)c3ccccc3)C[C@H]2O)cc1` the figure was 25.6%; with `COCCCN(CCOC)C(=O)Nc1ccccc1-n1cccn1`, 32.2%; with `COc1cc2c(cc1C(=O)N1CCCCC1c1ccccn1)CCC2` (centres undefined), 11.6%.

In the case of `Cc1cc(C(=O)NCc2ccccc2CN(C)Cc2ccco2)on1`, the INHIBITION came out at 77.2%. With `Cc1cccc2c1nc1n2[C@@H](CNC(=O)Cc2ccccc2)COC1` the figure was -33.8%. Then `Cc1cnn(C2CN(CC(=O)NCCc3c[nH]c4ccccc34)C2)c1`, with 10%.

Turning to `COCCn1ccnc1CN1CCc2[nH]cnc2C1c1cnn(C)c1C` (centres undefined), the INHIBITION is 32.2%. Then `CN1CCc2c(C#N)c(NCCCN3CCOCC3)n3cnnc3c2C1`, with 3.95%.

Turning to `Cn1c(CCNc2nccnc2C#N)nc2cc(Cl)ccc21`, the INHIBITION was determined as 32.3%. Regarding `CC(C)(C)CC(=O)NCC(=O)Nc1ccn(CCCn2ccnc2)n1`, the INHIBITION is 23.1%. With `Cc1cnn(CC2CCCN2C(=O)c2cc3c(F)cccc3[nH]2)c1` (centres undefined) the figure was 24.6%.

Take `CCOC(C)c1nccn1Cc1noc(CC)n1` (centres undefined): the INHIBITION worked out at 8.41%. Then `COc1cccc(CNc2cc(CO)ccc2Cl)c1`, with 42.6%. With `Cc1nc(-c2ncc(C(=O)NCCNc3ncccc3C)c(O)n2)cs1` the figure was 50.3%; with `Cc1nc(CN2CCCC(N(C)CCCc3ccccc3)C2)no1` (centres undefined), -11.4%; with `COc1ccccc1CCC(=O)N1CCCC(OCc2cccnc2)C1` (centres undefined), 25.8%. With `CN(C)C[C@H]1CC[C@@H](Cc2ccc3c(cnn3C)c2)O1` the figure was 32.4%; with `CCN1CCC(c2nc3ccc(NC(C)C)cn3n2)CC1`, 26.4%. Take `Cc1nc(CN(C)C2CCN(CC3CCCCC3)C2)no1` (centres undefined): the INHIBITION is 63.4%.
